# Assay outcomes: PubChem BioAssay, Buhrlage Lab, Dana-Farber Cancer Institute and Novartis Institutes for BioMedical Research (Cambridge, Mass)
# USP28 block: blocks human USP28 ubiquitin-rhodamine cleavage; purified USP28, Ub-rhodamine cleavage fluorescence, 30 min; AID 1645857; Q96RU2; actives 3% (n = 47,000); inhibition, % at 25 µM
# USP30 inh: inhibitors of human USP30 deubiquitinase; inhibition, % at 25 µM; purified USP30, Ub-rhodamine cleavage fluorescence; AID 1645860; actives 5.3% (n = 47,000)
# Target sequence (Q70CQ3 whole entry, looked up): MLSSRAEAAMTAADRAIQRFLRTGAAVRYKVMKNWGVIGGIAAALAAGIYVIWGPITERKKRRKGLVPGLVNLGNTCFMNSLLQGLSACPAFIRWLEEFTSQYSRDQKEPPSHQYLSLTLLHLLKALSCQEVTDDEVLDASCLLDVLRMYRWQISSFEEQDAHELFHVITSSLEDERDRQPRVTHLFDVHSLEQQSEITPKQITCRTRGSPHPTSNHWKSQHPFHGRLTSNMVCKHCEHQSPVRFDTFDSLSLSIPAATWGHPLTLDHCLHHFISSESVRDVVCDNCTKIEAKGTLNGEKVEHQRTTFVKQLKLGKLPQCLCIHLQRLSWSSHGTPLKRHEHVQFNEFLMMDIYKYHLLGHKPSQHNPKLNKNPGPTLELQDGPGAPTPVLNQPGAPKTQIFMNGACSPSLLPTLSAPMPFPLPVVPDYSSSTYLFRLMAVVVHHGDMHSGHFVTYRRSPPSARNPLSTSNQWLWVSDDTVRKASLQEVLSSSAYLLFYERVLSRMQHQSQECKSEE
# USP17 inh: human USP17-like deubiquitinase inhibition; purified USP17, Ub-rhodamine cleavage fluorescence, 3 h; inhibition, % at 50 µM; actives 6.5% (n = 47,000)
# OTUD3 inh: blocks human OTUD3 ubiquitin-rhodamine cleavage; purified OTUD3, Ub-rhodamine fluorescence, 2 h; inhibition, % at 25 µM; Q5T2D3; actives 0.7% (n = 47,000)
# An asterisk follows results filed as active; i = inactive; · = no result given. Rows were chosen to be rich in hits. Some 11% of all compounds tested hit in one or more screens of this group. Rule as the data show it: active = inhibition above about 30%; inactive = the rest.
SMILES,USP28 block,USP30 inh,USP17 inh,OTUD3 inh
COc1ccc(C(=O)Nc2cnc(N3CCCCCC3)nc2)cc1,43.7*,-9.2,-2.5,-0.2
COCCCn1c(C(=O)NCCc2ccccc2)cc2c(=O)n3cccc(C)c3nc21,0.7,27.5,71.3*,0.1
Cc1cc(C)c2c(N)c(C(=O)Nc3ccccc3Br)sc2n1,·,·,77.3*,-2.3
COc1ccc(C2CC(=O)c3cnc(NCC4CCCO4)nc3C2)cc1OC (centres undefined),13.8,30.4*,15.9,15.4
Cn1ncc2c(=O)n(Cc3cccc(Cl)c3)cnc21,65.1*,26.5,9.5,12.1
Cc1ccc(-c2cc(NC(=O)C(C)C)c(=O)n(CC(=O)Nc3cccc(F)c3)n2)cc1,-6.9,-13.1,-1.5,-2.2
O=C(Cc1ccc(-c2ccccc2)cc1)Nc1ccc(F)cc1,-0.5,3.2,-0.4,-5.0
COc1cccc(C(=O)N2CCN(c3ncnc4c3nnn4Cc3ccccc3)CC2)c1,32.7*,35.3*,18.6,20.2
Cc1cc(C(=O)C(=O)Nc2cccc(Cl)c2)c(C)n1-c1ccc(F)cc1,1.5,1.2,-13.3,0.8
O=C(Nc1cccc(F)c1)c1cnn(-c2ccccc2)c1C1CCNCC1,-3.3,2.7,-16.5,-0.7
Cc1sc2nc(C3CC3)n(C3CCN(C(=O)C4CCC4)CC3)c(=O)c2c1C,21.9,39.3*,16.0,17.6
Cc1nc2ccc(NC(=O)COc3ccccc3[N+](=O)[O-])cc2s1,6.4,57.2*,·,-2.1
Cc1nnc(SCC(=O)Nc2ccc3[nH]c(=O)[nH]c3c2)n1Cc1ccccc1,13.6,-0.9,42.5*,4.5
CC(=O)N1c2ccc(S(=O)(=O)NC3CCCC3)cc2CC1C (centres undefined),4.7,0.6,-1.2,-3.0
CCCCc1nc2sc3c(SCC(=O)Nc4ccc(OC)cc4)ncnc3c2c2c1CCC2,28.5,47.6*,24.8,14.5
COCCNc1c(-c2ccccc2OC)nc2cnccn12,·,·,-146.5,0.5
CCOc1cc2[nH]c(=O)n(CCCC(=O)NCc3ccco3)c(=O)c2cc1OCC,-2.8,-81.9,33.3*,4.6
CCOc1ccc(CNc2nc3ccc(C)cc3n3cnnc23)cc1OC,0.1,-0.3,-0.4,-3.3
CC(C)c1ccc(NC(=O)c2c(-c3ccccc3)nnc3ccccc23)cc1,4.1,23.6,8.4,3.0
CCOc1ccc(CCNC(=O)CCC(=O)Nc2ccc3nc(N4CCN(C)CC4)cc(C)c3c2)cc1OCC,10.8,54.3*,28.0,9.6
COc1ccccc1CNC(=O)c1ccc(-c2csc(C)n2)cc1,27.4,1.2,-1.1,-2.0
O=C(Nc1ccc(NS(=O)(=O)c2ccc3c4c(cccc24)CC3)cc1)c1ccccc1,0.3,-61.1,50.5*,1.7
COc1ccc(-n2nnc3c(SCC(=O)Nc4cc(C)on4)ncnc32)cc1,-0.3,-45.2,57.2*,-2.8
Cc1ccc(C2c3[nH]c4ccccc4c3C[C@H]3C(=O)N(c4ccccc4C(=O)NC4CCCC4)C(=O)N23)cc1 (some centres undefined),-39.5,-173.3,-43.7,-48.4
O=C(NCCN1CCCC1)C1CCN(c2cnc(N3CCCCC3)nc2)CC1,77.7*,-43.5,-24.9,-17.6
SMILES,USP28 block,USP30 inh,USP17 inh,OTUD3 inh
COc1cccc(C(=O)[C@H]2[C@]3(C(=O)Nc4ccccc43)[C@@H]3CCCN3[C@@]23C(=O)Nc2ccccc23)c1,11.2,12.8,3.9,4.6
COc1cccc(C2CC(=O)Nc3ccsc32)c1OCc1ccccc1 (centres undefined),23.5,40.7*,29.4,13.4
CCCOc1ccc(C(=O)Nc2ccc(C)c(S(=O)(=O)Nc3ccc(C)cc3C)c2)cc1OCC,-8.0,-68.4,0.2,-26.4
COc1cc(NC(=O)c2cc(CN3CCOCC3)on2)cc(OC)c1,53.8*,2.9,0.4,2.6
COc1cccc(NC(=O)c2cc(CN3CCCC3)on2)c1,20.6,-14.8,-2.7,-4.9
Cc1nc(-c2ccccn2)sc1C(=O)Nc1cccc(C(=O)NC2CC2)c1,3.3,-15.3,-12.1,-6.5
c1ccc(Oc2cccc(-c3nc4ccccc4s3)c2)cc1,9.3,0.3,4.6,8.4
CCc1nnsc1C(=O)N1CCCC1c1c(C)nn(C)c1C (centres undefined),-16.2,-31.2,-8.0,-4.5
O=C(CCn1c(=O)c2ccccc2n(Cc2cc(=O)n3ccccc3n2)c1=O)N1CCc2ccccc2C1,-11.4,-11.3,-13.4,-17.1
Cn1c(=O)oc2ccc(C(=O)N3CCNCC3c3ccccc3)cc21 (centres undefined),9.5,14.3,1.3,9.9
O=C(Oc1cccc(F)c1)C1CCN(S(=O)(=O)c2ccc3c(c2)CCCC3)CC1,8.8,22.0,11.7,8.1
CCCn1c(=O)c2sccc2n2c(CCC(=O)NC3CCC(C)CC3)nnc12 (centres undefined),11.7,40.5*,·,22.8
CCN1CCN(C2(CNC(=O)COc3ccc(F)cc3)CCCCC2)CC1,6.8,18.5,9.4,13.8
COc1ccc(NC(=O)c2nnn(-c3ccccc3C)c2C)cc1OC,72.2*,-16.2,3.3,-11.4
